Cardio protect: modulators protecting cardiomyocytes from myocardial damage. H9c2 cardiomyocytes, H2O2 injury protection, ATPLite, 2 h. protection from H2O2 cell death, % at 20 µM. hit rate 0.63% among 360,000;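 active = compounds giving at least 50% protection of heart cells from peroxide-induced death in the single-dose screen, raw or plate-pattern-corrected value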;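 also: 0% = DMSO wells with peroxide and 100% = DMSO wells without peroxide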
Yeast superoxide: lowers age-related superoxide in aged yeast cells; superoxide response (% of plate mean), % at 10 µM; S. cerevisiae aged cells, superoxide DHE fluorescence; active compounds read low; AID 2690; hit rate 0.18% among 330,000;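 active = superoxide response under a set limit, about three screen SD below normal, cut at about 65% in these data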;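 also: yeast aged for seven days with compound at 30 °C before DHE staining; 100% = average MFI of all compound-treated wells on the plate with controls excluded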
MPTP block: inhibitors of mitochondrial permeability transition pore; isolated mouse mitochondria, Ca2+ swelling absorbance, 30 min; inhibition, % at 10 µM; hit rate 1.4% among 360,000; AID 602449;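 active = inhibition of 50% or more, scaled per plate between neutral and stimulator controls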;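 also: 0% = DMSO wells given calcium and 100% = 1 mM EGTA wells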
aDG glyco act: alpha-DG glycosylation activation | activation, % at 10 µM | Pro5-aDG cells, alpha-DG glycosylation AlphaScreen (IIH6); 0% Pro5, 100% B10-LARGE cell signal | hit rate 0.22% among 360,000;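 active = activation of at least 8% versus controls, or a plate z-score of at least 8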;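 also: Pro5 are CHO cells carrying HIG-tagged alpha-DG that lacks glycosylation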
FAS TE block: blocks the thioesterase domain of human fatty acid synthase | P49327 | recombinant FAS-TE, OMFH fluorogenic substrate, fluorescence endpoint | inhibition, % at 15 µM | hit rate 0.67% among 360,000 | AID 602261;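 active = compounds whose normalised, plate-corrected inhibition of enzyme fluorescence in the single-dose primary screen is 50% or more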;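 also: 0% = DMSO with enzyme and 100% = substrate without enzyme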
Target sequence (P49327 whole entry, looked up, the tested form may be a part): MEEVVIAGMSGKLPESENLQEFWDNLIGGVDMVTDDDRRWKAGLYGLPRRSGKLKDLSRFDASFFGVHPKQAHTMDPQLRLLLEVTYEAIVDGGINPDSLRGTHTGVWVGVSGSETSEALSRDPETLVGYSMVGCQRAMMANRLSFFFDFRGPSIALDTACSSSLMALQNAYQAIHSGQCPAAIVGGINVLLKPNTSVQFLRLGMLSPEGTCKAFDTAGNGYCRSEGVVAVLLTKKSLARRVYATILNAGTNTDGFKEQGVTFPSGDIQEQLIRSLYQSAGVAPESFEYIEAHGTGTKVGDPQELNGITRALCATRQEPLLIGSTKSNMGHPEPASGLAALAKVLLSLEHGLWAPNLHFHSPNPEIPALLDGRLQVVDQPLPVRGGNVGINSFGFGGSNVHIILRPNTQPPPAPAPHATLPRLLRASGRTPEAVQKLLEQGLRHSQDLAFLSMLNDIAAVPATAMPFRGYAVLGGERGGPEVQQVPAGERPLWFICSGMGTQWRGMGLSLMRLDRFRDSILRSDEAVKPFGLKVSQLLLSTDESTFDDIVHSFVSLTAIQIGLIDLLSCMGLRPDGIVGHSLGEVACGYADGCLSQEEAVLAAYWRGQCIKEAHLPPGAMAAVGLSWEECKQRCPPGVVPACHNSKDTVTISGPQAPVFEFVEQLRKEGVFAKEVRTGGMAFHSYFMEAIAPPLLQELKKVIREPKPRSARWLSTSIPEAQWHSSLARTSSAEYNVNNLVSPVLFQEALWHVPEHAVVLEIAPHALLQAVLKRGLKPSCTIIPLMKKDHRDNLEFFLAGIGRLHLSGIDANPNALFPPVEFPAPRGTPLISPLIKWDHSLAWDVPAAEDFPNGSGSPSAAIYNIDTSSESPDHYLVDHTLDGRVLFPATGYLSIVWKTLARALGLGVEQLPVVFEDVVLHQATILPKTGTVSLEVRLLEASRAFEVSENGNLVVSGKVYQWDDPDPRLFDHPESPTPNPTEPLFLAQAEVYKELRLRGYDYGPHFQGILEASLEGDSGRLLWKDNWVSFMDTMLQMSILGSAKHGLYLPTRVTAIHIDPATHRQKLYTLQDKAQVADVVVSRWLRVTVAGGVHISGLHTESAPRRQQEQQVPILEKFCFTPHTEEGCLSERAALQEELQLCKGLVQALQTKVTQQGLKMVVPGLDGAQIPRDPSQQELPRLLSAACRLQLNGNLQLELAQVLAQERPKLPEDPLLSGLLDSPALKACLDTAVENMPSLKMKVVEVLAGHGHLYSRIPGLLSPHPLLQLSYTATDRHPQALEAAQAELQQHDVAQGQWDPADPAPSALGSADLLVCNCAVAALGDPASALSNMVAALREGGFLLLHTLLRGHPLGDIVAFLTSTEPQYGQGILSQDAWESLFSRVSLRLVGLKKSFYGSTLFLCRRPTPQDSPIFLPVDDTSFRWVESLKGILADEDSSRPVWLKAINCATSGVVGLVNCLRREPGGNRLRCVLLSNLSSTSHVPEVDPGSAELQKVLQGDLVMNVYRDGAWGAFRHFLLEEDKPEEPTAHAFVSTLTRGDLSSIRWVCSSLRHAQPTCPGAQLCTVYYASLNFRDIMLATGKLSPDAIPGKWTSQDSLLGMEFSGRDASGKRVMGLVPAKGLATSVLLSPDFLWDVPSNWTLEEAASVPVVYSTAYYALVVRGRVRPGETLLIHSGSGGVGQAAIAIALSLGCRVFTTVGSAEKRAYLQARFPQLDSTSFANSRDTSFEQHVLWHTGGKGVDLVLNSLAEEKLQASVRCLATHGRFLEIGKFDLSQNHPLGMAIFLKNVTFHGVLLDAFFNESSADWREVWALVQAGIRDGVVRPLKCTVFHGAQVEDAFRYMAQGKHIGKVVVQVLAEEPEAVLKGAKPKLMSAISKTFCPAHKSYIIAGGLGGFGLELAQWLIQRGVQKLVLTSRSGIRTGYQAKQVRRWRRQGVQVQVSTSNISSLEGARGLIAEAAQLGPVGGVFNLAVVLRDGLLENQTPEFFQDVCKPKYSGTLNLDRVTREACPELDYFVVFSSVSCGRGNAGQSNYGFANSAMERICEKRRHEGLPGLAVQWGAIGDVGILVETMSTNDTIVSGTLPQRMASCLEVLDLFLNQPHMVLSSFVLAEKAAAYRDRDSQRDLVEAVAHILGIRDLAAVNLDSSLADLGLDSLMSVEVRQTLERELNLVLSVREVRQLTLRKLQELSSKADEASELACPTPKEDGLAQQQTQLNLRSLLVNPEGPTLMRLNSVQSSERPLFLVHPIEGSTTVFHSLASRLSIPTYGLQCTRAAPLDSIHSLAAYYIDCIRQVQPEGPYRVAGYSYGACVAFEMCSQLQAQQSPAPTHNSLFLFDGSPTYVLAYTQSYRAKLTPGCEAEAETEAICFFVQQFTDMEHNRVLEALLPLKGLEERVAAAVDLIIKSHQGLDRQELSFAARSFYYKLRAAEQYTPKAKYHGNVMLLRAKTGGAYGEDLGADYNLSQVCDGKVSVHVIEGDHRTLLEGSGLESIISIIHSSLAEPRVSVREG
Mot1-301 SUMO: inhibitors of SUMOylation pathway: yeast Mot1-301 growth rescue | S. cerevisiae Mot1-301 growth rescue, ATP luminescence, 38.5C; percent above DMSO median, 100 means doubled | hit rate 1% among 320,000 | growth rescue, % at 18.8 µM;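 active = every valid replicate shows activation above 250% relative to neutral control wells; inactive = the rest, any valid replicate at or below 250%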;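 also: OY570 slx delta 5 strain wells were the positive control but not used for scaling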
FAS-TE inh conf: FAS thioesterase (human) inhibition, confirmation; recombinant FAS-TE, OMFH fluorogenic substrate, fluorescence; hit rate 45% among 2,300; inhibition, % at 15 µM; shares compounds with FAS TE block;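 active = compounds inhibiting the enzyme by at least 50% at 15 µM in any one of the replicates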;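 also: 0% = enzyme with DMSO only and 100% = wells lacking enzyme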
An asterisk follows results filed as active; . = no result given. Shown are actives, neighbours in structure and some others; about 3.8% of the full set was active somewhere.

SMILES	Cardio protect	Yeast superoxide	MPTP block	aDG glyco act	FAS TE block	Mot1-301 SUMO	FAS-TE inh conf
Cc1c([N+](=O)[O-])cnc(Sc2ccccc2)c1[N+](=O)[O-]	-16.9	89.5	2.7	0.2	60.1*	270.7	8.6
Cc1ccc(C)c(S(=O)(=O)ON2C(=O)c3ccccc3C2=O)c1	-6.4	96.6	5.8	-0.5	82.7*	62.7	87.7*
CC(C)NC(=O)N(C)C[C@H]1Oc2c(NC(=O)Nc3ccc(C(F)(F)F)cc3)cccc2C(=O)N([C@H](C)CO)C[C@@H]1C	10.7	103.1	-0.4	0.0	82.4*	138.2	85.7*
Cc1nc2cc(C(F)(F)F)ccc2n1CCNc1nc(-c2ccc([N+](=O)[O-])c(Cl)c2)cs1	-15.6	98.9	-0.2	0.4	52.2*	1.3	30.2
CSCCC(NC(=O)c1ccccc1Cl)C(=O)NCC1COc2ccccc2O1 (stereo not given)	4.0	.	-1.0	0.0	0.5	.	.
Cc1ccc2c(c1)[C@H]1[C@H](CO2)[C@H](c2ccccc2)[C@]2(C)C(=O)Nc3cc(F)ccc3C(=O)N12	-7.0	117.1	-1.0	0.1	54.0*	251.3	20.6
O=C1OCCN1C(=O)[C@H]1[C@H](c2ccc([N+](=O)[O-])cc2)C(c2ccc(F)cc2)=NN1c1ccccc1	33.7	101.5	-1.4	-0.1	84.1*	.	40.9
CCCCCCCC(=O)N/N=C/c1ccc([N+](=O)[O-])o1	-10.4	93.3	7.4	0.9	31.9	-5.0	.
C[C@@]12C(=O)Nc3cc(F)c(F)cc3C(=O)N1[C@H]1c3cc(Cl)ccc3OC[C@@H]1[C@@H]2c1ccccc1	-8.2	99.7	0.9	0.0	74.3*	187.6	36.0
O=C(COc1ccc([N+](=O)[O-])cc1Cl)NCCN1C(=O)CSC1=O	7.9	103.8	0.7	0.0	1.5	16.8	.
Cc1noc(C)c1C(=O)NCCCc1ccccc1	1.0	89.8	-0.7	1.3	-3.8	-7.0	.
COc1ccc2cc3cc(C(=O)N4CCCCCC4)oc3nc2c1	-10.2	105.2	-0.8	-0.1	74.3*	307.0	55.7*
Cc1ccccc1-n1cnc2c(sc3nc(N4CCOCC4)c4c(c32)CCCC4)c1=O	-1.8	109.6	6.2	0.6	65.8*	1.2	13.2
Cc1ccc([N+](=O)[O-])cc1NC(=O)CN(C(=O)c1ccccc1Cl)C1CCCCC1	1.6	109.3	1.8	-0.1	74.1*	-20.6	15.4
CCN1C(=O)[C@H]2[C@@H](c3ccc(C)cc3)N3C(=O)N(c4cccc(Cl)c4)C(=O)[C@@]3(CC)[C@H]2C1=O	1.2	101.6	0.5	0.3	-3.0	-10.8	.
COc1ccc(-c2cc(C(=O)Nc3nc4c(C)cccc4s3)c3ccccc3n2)cc1OC	14.0	91.8	1.6	0.0	67.7*	.	13.3
COc1cc(/C=N/NC(=O)c2nnn(-c3nonc3N)c2-c2cccs2)ccc1O	8.1	103.5	0.1	-0.2	-1.3	-4.1	.
COc1ccc(N2Cc3cccc(C(=O)NC(C)CCc4ccco4)c3C2=O)cc1 (stereo not given)	14.7	102.9	-1.6	-0.2	16.6	16.7	.
Cc1noc(C)c1NC(=O)Nc1cccc2c1O[C@H](CN(C)C(=O)NC(C)C)[C@@H](C)CN([C@H](C)CO)C2=O	16.4	83.4	-0.4	-0.2	30.4	-6.2	.
Cc1oc(-c2cccs2)cc1C(=O)N1CCCC(C)(C(=O)O)C1 (stereo not given)	1.1	.	-4.1	-0.4	-7.7	.	.
CCOC(=O)Cc1nnc(NC(=O)c2ccccc2OC)s1	-6.1	115.1	-3.2	0.2	-8.7	-16.3	.
COC(=O)[C@]12CCCCC=C1N(Cc1ccc(Cl)cc1Cl)C(=O)[C@H](CC(=O)NCc1ccc(C)o1)C2	.	.	-1.4	0.3	18.1	.	.
O=C1C2C(c3ccccc3)(C(=O)N1c1ccc(Cl)cc1)C2(c1ccccc1)c1ccccc1 (stereo not given)	2.2	92.7	-0.7	-0.1	59.7*	-22.2	26.6

Screening results (PubChem)
